The source of these data is PMC13494018.

B1: d6r1_design_ppi_719_dldesign_0_cycle0_af2pred (protein)
chain: AAAAAAEAARQASAEKAKQLGLDLAEDARRLTEAGGSPAAVQAALNSAEAVARNLAAMGEVGKPFAEEVLKAAEEARKLAA
B2: d8r1_design_ppi_530_dldesign_0_cycle0_af2pred (protein)
chain: AAALAAALAAAAEAAAAAEAEAVAAAVSETVAAAARAAIKSFESGANKELAKQAMAAASAAGAAMKAGDTAAAQQYAAQTQALVAQIA
B3: d6r1_design_ppi_1117_dldesign_0_cycle0_af2pred (protein)
chain: SQQQTQQAQQQAQATIAQTQAARDELKKLAADPEARAAAESAAQQLAVAQDLNASGTLVGAQAALAMAQQALAVATATLAKAKAA
B4: d6r1_design_ppi_1013_dldesign_0_cycle0_af2pred (protein)
chain: SAEVQALLEEARRHIARAQKLLVAGNKEEALKEAEEAKKLAEEAKKLAADDPELAKSAEGLIKLAEAVIESAKA
B5: d6r1_design_ppi_887_dldesign_0_cycle1_af2pred (protein)
chain: AAVEEATAKAKELREKATKLALEGIRTGNQELVEKAKEKAEKAKELGESSNEEAKEYAKVALAVAEMAKAAL
B6: d6r1_design_ppi_848_dldesign_0_cycle1_af2pred (protein)
chain: AAGEKALEILKKTAQALLKNAPLLTAEAAAKLAKVIIDAAWAAAKKIGPEAEKVAKEVKALAKEAVAAAAAAAKARAA
B7: d6r1_design_ppi_1193_dldesign_0_cycle0_af2pred (protein)
chain: EEERQQLLAEAEALFARANALLPAAAAAGSEATALVVESLEYASKAARLAREGGDLEEAQKLLEKAKKYLAEAEKLIAA
B8: d6r1_design_ppi_1146_dldesign_0_cycle1_af2pred (protein)
chain: AEEEAAKLKAQADGLDTIATALIEQAKTGDAAVARGAAAAAVSLAKKAAELYKRAAKLAGDEKFGKEQAKKQKAKAKEAKEVAEKKAA
B9: d6r1_design_ppi_759_dldesign_0_cycle1_af2pred (protein)
chain: AAETERALRNAKAYATAAEHAAKAHPESPELKKLAAEAKAYYKKAAAAYAAGKKEEALKYAQKAIEKAAEAFSLLS
B10: d6r1_design_ppi_821_dldesign_0_cycle1_af2pred (protein)
chain: AAAQARAEARALNERARALLAAAPVGRAAEAEALATRALGLALAHREAFSNAEMTDILRTLARAAGAARQQAA
B11: d6r1_design_ppi_1043_dldesign_0_cycle1_af2pred (protein)
chain: AQASIQRGAQAANALMAAAAGYYAKKYKGPLGEKAKAAADQAAALAAQSAANPATAQANAQQASALLDELLKEVKAYEE
B12: d6r1_design_ppi_1088_dldesign_0_cycle1_af2pred (protein)
chain: GQAGTAKALINMARIGAKLGEEAYEVLKTIFETLANMIADPAWAEGGRAAREAIYAITMEIDPELAKRVLEEVE
B13: d6r1_design_ppi_761_dldesign_0_cycle0_af2pred (protein)
chain: AEEKERLKELAKFAKEALKKVEELRAAIKANADDPAAVAAARDAMIALAKEAAEKDAEVGNAVMIALGDPEKGVEKLKEVTEKLEKAA
B14: d6r1_design_ppi_848_dldesign_0_cycle0_af2pred (protein)
chain: AAAETGLKILEATVQALLKNASKYSAEAVKKLSEVLKASAEAEAKAGGEKLKERAKEIKKLAEEAEKKAKEAAKAKAE
B15: d6r1_design_ppi_759_dldesign_0_cycle0_af2pred (protein)
chain: MAKVEQLLNNAKAYAGAAENAARTHSENPELQKLAKEAKEYYEKAEKAYKEGKLKEAEEYAKKAIEKAAEAFSLLQ
B16: d6r1_design_ppi_911_dldesign_0_cycle1_af2pred (protein)
chain: GAAERTGRALANTAVAFAKSGSEEEAVAFATQMAEQIAALPGAEAAVARMAEELAKVLSPEAAAKVREAAAAILAKAAA
B17: d6r1_design_ppi_785_dldesign_0_cycle1_af2pred (protein)
chain: AAAASAAQTATITRAAVASGNTFDAARAGAEMLHYQDPAVGEEVAKTVEEAKKLSPEEAKAAILAKFDAIAARYA
B18: d6r1_design_ppi_833_dldesign_0_cycle0_af2pred (protein)
chain: MTPMSAAVAAAEEAIAAATAADPERGGRIAQEAFRGLAQATAIYVTQGKAAGDAAAEELRKRFEAEKAKVEAEAA
B19: d6r1_design_ppi_900_dldesign_0_cycle1_af2pred (protein)
chain: GEEAAREAEELERRAEELEELARRARELSAEELTEAALEAVRLANRAHALMTAGAPPEVAARLQEVAARALEAAERLSREAREKRA
B20: d6r1_design_ppi_812_dldesign_0_cycle0_af2pred (protein)
chain: SAELAERLRRISELFRKAIESGVEEAKRYVEEAAREFARLSGDEERGRELAREAKEAVELGEEGKEAVRAVAQRMLLYGAQAA
B21: d6r1_design_ppi_1169_dldesign_0_cycle1_af2pred (protein)
chain: ELEEEVERAVEEAREAAERAREAGKANPALAPQLEAVVRFLETAAEYARESGEEGTEALKEAVEAARGMAEAALAA
B22: d6r1_design_ppi_1061_dldesign_0_cycle1_af2pred (protein)
chain: AAAALAAAAAIAATLLAAGKAGDAATAAAALYGAALVLALADPAYAEVYDAVARAVSPAARAAGGAAAIALLAAAQA
B23: d6r1_design_ppi_1056_dldesign_0_cycle0_af2pred (protein)
chain: AAAAAAAAQAETDALADEARELAAKAAEKIDPEKGALLKELTDYYAAKARSGTDEAGRTGLRALLSAARNIVS
B24: d6r1_design_ppi_1105_dldesign_0_cycle1_af2pred (protein)
chain: AEKERLKEAAKRSAEKARELAKAGYALGAKAAILAAVRAAKEAGDAELVKEVLEVAKEAAKHPEVKPALEEAKKALEEVKK
B25: d6r1_design_ppi_695_dldesign_0_cycle1_af2pred (protein)
chain: EAAARQAAINAAALAVAKAVVDKAFADQSPAVVAGAKTMVTMIVNLYADPAKRPQAEALAENSHPAVREAVDAGLAAAAALAAA
B26: d6r1_design_ppi_1193_dldesign_0_cycle1_af2pred (protein)
chain: MEELKKLKEEAEKLFQKARDIMPQAVKAGNEAVSKVVEAQKYATEAAKLAKEGGDLEEAKKKYEKAKKYYEEALKLIAA
B27: d6r1_design_ppi_1068_dldesign_0_cycle0_af2pred (protein)
chain: MAAELTAKAQEAVERAAAAEAAGLKEAATLYLKAAAYYHAGAVNPATAAENAAKGEEYLAQAEALEKAAA
B28: d6r1_design_ppi_1153_dldesign_0_cycle0_af2pred (protein)
chain: TEAAAALLRKTIAALERRVERAPEMSLEEAKALAESAKVLLEAGKAVPEVAAAAEELYKRAEEVAKKKAEEAAA
B29: d6r1_design_ppi_973_dldesign_0_cycle1_af2pred (protein)
chain: EQKKAAEEAAKAIKEAAKKAKELGDEATANGLQAIATALKNAVEAGDYKAAAELAKIGAAQAATLPELAPLAKKIEKLAKKIEE
B30: d6r1_design_ppi_801_dldesign_0_cycle0_af2pred (protein)
chain: AALAALTAEANARANAILGRAFAEALARTRAGESPAPVFAAAAAELRRLGEESNPEGRAIADSGIALLQAAA
B31: d6r1_design_ppi_1068_dldesign_0_cycle1_af2pred (protein)
chain: APAVLLAQAQKSAELALKALELGYNEAAVLFLQAASYFFAGAVNPATAATYAAKGVELIEKGLALLKAAS
B32: d6r1_design_ppi_658_dldesign_0_cycle1_af2pred (protein)
chain: LEEELEKAKNEAKLLLAEAAATLLATDAKGQKAAQLLAAAIAYLDTDPEQALKDAKEALKLVPDSEKVKKALEATEKALELKKKI
B33: d6r1_design_ppi_829_dldesign_0_cycle0_af2pred (protein)
chain: EEAKKKAEELIAEVKAYADAAAAAAAAAGAARGAAAAALAAAAIAGIKNIAKAAEEEIKEAAEDPEKQKEIAERAKENIDKILAVALG
B34: d6r1_design_ppi_1033_dldesign_0_cycle1_af2pred (protein)
chain: AAEEEAKNAQVRQLAAQAFSYNLLADAAKQLAAAKGPEYEAKAKEYQAKAAAYKAEAEALNPEVFAAALAEVQAKYDAAL
B35: d6r1_design_ppi_1028_dldesign_0_cycle0_af2pred (protein)
chain: AAAIAATKAELAKGKALLAKAKAAPAAAWNEALAAELRAAANALNRAATALLAAGGDTALAVEATETAVELLKAAGEINRA
B36: d6r1_design_ppi_617_dldesign_0_cycle1_af2pred (protein)
chain: AAAQAQQLMNEALALLFEAARKAPDPSEILRAASKAAQGHLSGSLAEEALAYIREVAEKYPEVAELINEAAELYAQAAKL
B37: d6r1_design_ppi_699_dldesign_0_cycle1_af2pred (protein)
chain: EEEAKEKIREAAKEAAAAAKAQDPAHAPLIEAAAKEIAEAAEKGLVEAQEKANALARAHPEAAQHFSLIFAFAAQAYAEAR
B38: d6r1_design_ppi_807_dldesign_0_cycle1_af2pred (protein)
chain: AQAKRVSLAAALALLNSAIDAAADPKSAAALAEQAADLLESTGEAAPLGKKAKEAAKLLLEDPEKGKALAKEVAKKAAELLAKT

The target of the first assay is CD276, Q5ZPR3.
Chain of CD276, Q5ZPR3 (Q5ZPR3 whole entry): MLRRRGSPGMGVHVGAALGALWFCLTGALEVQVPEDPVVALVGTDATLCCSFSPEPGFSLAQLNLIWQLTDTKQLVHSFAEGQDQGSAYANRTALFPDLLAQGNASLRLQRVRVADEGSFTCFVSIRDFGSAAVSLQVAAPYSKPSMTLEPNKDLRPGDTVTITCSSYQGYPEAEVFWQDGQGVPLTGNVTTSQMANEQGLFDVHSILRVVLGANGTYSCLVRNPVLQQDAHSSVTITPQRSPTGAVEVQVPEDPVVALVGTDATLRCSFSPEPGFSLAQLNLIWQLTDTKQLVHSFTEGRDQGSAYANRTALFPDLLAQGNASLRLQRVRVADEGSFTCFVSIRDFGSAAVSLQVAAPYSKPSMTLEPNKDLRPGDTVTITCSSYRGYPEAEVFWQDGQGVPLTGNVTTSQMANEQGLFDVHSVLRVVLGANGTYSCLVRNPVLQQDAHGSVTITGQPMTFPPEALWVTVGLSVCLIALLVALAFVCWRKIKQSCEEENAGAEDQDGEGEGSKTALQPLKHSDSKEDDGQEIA
B1: the “binding in a display sort” value was “not found (inactive)”.
On the same count and under the same terms, as for B3, the entry is “not found (inactive)”; as for B4, “not found (inactive)”; as for B5, “not found (inactive)”.
For the molecule B6, the “binding in a display sort” value is “not found (inactive)”.
On the same count and under the same terms, the result for B7 reads “not found (inactive)”; that for B8, “not found (inactive)”; that for B9, “not found (inactive)”.
Take B10: the “binding in a display sort” value was “not found (inactive)”.
On to B11, for which the “binding in a display sort” value was “not found (inactive)”.
Turning to B12, the “binding in a display sort” value was “not found (inactive)”.
For B13, the “binding in a display sort” value is “not found (inactive)”.
On to B14, for which the “binding in a display sort” value was “not found (inactive)”.
For B15, the “binding in a display sort” value was “not found (inactive)”.
Consider B16, for which the “binding in a display sort” value is “not found (inactive)”.
B17: the “binding in a display sort” value was “not found (inactive)”.
As for B18, the “binding in a display sort” value is “not found (inactive)”.
Same read-out and setting: as for B19, the entry is “not found (inactive)”.
On to B20, for which the “binding in a display sort” value is “not found (inactive)”.
With B21, the “binding in a display sort” value is “not found (inactive)”.
Turning to B22, the “binding in a display sort” value is “not found (inactive)”.
As to B23, the “binding in a display sort” value is “not found (inactive)”.
Consider B24, for which the “binding in a display sort” value is “not found (inactive)”.
Take B25: the “binding in a display sort” value was “not found (inactive)”.
Consider B26, for which the “binding in a display sort” value was “not found (inactive)”.
For B27, the “binding in a display sort” value was “not found (inactive)”.
On to B28, for which the “binding in a display sort” value was “not found (inactive)”.
The same measure, in the same setting: the result for B29 reads “not found (inactive)”; that for B30, “not found (inactive)”; that for B31, “not found (inactive)”.
Consider B32, for which the “binding in a display sort” value is “not found (inactive)”.
Turning to B33, the “binding in a display sort” value is “not found (inactive)”.
Consider B34, for which the “binding in a display sort” value is “not found (inactive)”.
On to B35, for which the “binding in a display sort” value was “binds (active)”.
Same read-out and setting: as for B36, the entry is “not found (inactive)”; as for B37, “not found (inactive)”; as for B38, “not found (inactive)”.

A further assay deals with PDL1, Q9NZQ7.
Chain of PDL1, Q9NZQ7 (Q9NZQ7 whole entry): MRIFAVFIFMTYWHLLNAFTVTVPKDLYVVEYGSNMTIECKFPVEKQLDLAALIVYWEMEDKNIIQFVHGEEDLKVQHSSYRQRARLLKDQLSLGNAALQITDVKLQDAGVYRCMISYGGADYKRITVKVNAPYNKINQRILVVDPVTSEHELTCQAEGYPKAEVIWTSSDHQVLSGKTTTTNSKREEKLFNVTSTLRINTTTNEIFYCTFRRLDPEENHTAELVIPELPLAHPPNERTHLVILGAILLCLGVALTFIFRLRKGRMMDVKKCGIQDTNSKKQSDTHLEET
For B2, the “binding in a display sort” value was “not found (inactive)”.
